# Source: PubChem (several laboratories)
# Hits are enriched below; roughly 2.3% of the tested compounds scored in any of these assays.
# HTR1E agonist – 5-HT1E (human) receptor agonism; CHO 5-HT1E Ga15 NFAT-bla reporter, FRET; 0% DMSO wells, 100% control agonist wells; P28566; activation, % at 6 µM; 65,000 tested, 0.69% active; AID 574;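 active = activation above a set limit, the screen-wide mean activation plus 3 SD, cut at about 8.5% in these data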;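 also: 100% = positive control agonist at 1 µM giving full maximal response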
# Target sequence (P28566 whole entry, looked up): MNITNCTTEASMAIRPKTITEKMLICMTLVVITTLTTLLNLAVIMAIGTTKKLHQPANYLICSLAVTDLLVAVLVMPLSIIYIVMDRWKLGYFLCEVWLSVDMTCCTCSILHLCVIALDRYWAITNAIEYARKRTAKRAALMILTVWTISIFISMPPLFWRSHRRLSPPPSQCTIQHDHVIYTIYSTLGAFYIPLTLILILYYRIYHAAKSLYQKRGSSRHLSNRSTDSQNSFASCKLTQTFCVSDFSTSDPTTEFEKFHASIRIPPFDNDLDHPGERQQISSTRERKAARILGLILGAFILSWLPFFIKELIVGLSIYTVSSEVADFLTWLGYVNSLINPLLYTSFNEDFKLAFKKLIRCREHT
# 5HT1a antag – antagonists of human 5-HT1a serotonin receptor; P08908; CHO 5-HT1a Ga15 NFAT-bla reporter, antagonist mode; inhibition, % at 10 µM; 62,000 tested, 0.68% active; AID 612;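 active = inhibition above the mean of all tested compounds plus 3 SD, cut at about 43% in these data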;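 also: receptor stimulated by 5-CT agonist at 100 nM near EC80; beta-lactamase reporter measured by ratiometric fluorescence of a cleavable substrate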
# HTR1E antagonist – blocks the human 5-HT1E serotonin receptor; 65,000 tested, 0.99% active; CHO 5-HT1E Ga15 NFAT-bla reporter, FRET, antagonist; inhibition, % at 6 µM; AID 571; P28566;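 active = inhibition above a set limit, the mean inhibition across every tested compound plus 3 SD, cut at about 29% in these data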;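 also: signal is the 460 over 535 nm emission ratio of beta-lactamase substrate; 0% = agonist plus DMSO wells and 100% = wells without agonist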
# HTR1A agonist – agonists of human 5-HT1a serotonin receptor; P08908; CHO 5-HT1a Ga15 NFAT-bla reporter, FRET ratio; 0% basal, 100% maximal reference agonist; activation, % at 10 µM; 65,000 tested, 0.56% active; AID 567;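 active = activation above the screen-wide mean activation plus 3 SD, cut at about 19% in these data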;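 also: 0% = DMSO wells and 100% = 5-CT at EC100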
# mHtt clearance – mutant huntingtin protein clearance. HeLa Exon1htt(103Q)mCFP, aggregate imaging; zero = plate's median compound well. inhibition, % at 1.5 µM. 47,000 tested, 0.42% active. AID 853;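 active = inhibition of aggregate fluorescence above about 70%, also judged a hit by eye on the cell image, limit read from the data, passing the limit was not always enough; inconclusive = no rule stated for this call; inactive = not judged a hit on image review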;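 also: cells exposed to compound for three days before fixation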
# Active calls of the source: *; i = inactive; ? = inconclusive; . = no result given.
SMILES,HTR1E agonist,5HT1a antag,HTR1E antagonist,HTR1A agonist,mHtt clearance
O=C(CCN1CCN(c2ccccn2)CC1)Nc1ccc(F)cc1,0,18,-8,29*,.
COc1ccc(-c2cnnn2-c2ccc(N)cc2)cc1OC,-1,-1,20,-1,.
Cc1ccc(S(=O)(=O)N(C)CC(=O)N2CCCc3ccccc32)cc1,0,12,10,-2,4
CCOC(=O)N1CC=C2C(C#N)=C(N)C(C#N)(C#N)[C@H](c3ccc(OCC)c(OCC)c3)[C@H]2C1,1,-9,-7,2,11
O=C(CCCN1CCC(c2ccccc2)C1)c1ccc2c(c1)OCCO2 (stereo unspecified),8,82*,-1,6,-41
c1cc(-c2nnc3sc(C4CCCCC4)nn23)ccn1,17*,.,2,2,.
CN(C)S(=O)(=O)c1ccc(S(=O)(=O)N(Cc2ccco2)Cc2ccccc2Cl)cc1,-1,22,32*,-2,6
COC(=O)c1cc(C)sc1NC(=O)c1cccnc1,0,2,-8,-1,28
CCCCN(C)CCCNC(=O)CCn1nc(-c2ccccc2)ccc1=O,22*,4,6,-4,.
CCCOC(=O)c1ccc(Oc2cn[nH]c2-c2ccc(OC)cc2O)cc1,-1,46*,26,0,.
Cc1nc(NCc2ccco2)c2c3c(sc2n1)CCC3,0,54*,14,-2,58
Cc1c(=O)n(OCc2ccccc2F)c2ccccc2[n+]1[O-],-1,-4,-9,25*,-68
CCOC(=O)c1c(C)c(C(=O)NCCCOC(C)C)c(C)n1C,0,-2,6,-1,.
COc1ccc(OCc2nc(C#N)c(N3CCN(c4ccc(OC)cc4)CC3)o2)cc1,0,52*,7,-2,-7
Cc1cc(C2=CC(C)(c3cc(C)oc3C)Nc3nc(C(F)(F)F)nn32)c(C)o1 (stereo unspecified),-1,60*,16,-5,.
O=C(CN1C(=O)CC(c2ccccc2)=Nc2ccccc21)NCc1ccco1,-1,24,31*,-2,-37
Oc1c(CN2CCc3ccccc3C2)cc(Cl)c2cccnc12,0,25,18,30*,.
CCN(CC)CCCNC(CC(=O)O)C(=O)O (stereo unspecified),0,4,1,-4,.
CCOC(=O)c1nnn(-c2nonc2N)c1COc1cc(C)c(Cl)c(C)c1,-1,49*,12,-6,-30
COc1cccc(Oc2cncnc2-c2ccc(OC)cc2O)c1,0,22,12,-4,73*
Cc1ccc(SC/C(O)=C(\C#N)c2nc3ccccc3n2C)cc1,0,-29,-10,0,.
Cc1nc2nc(-c3cccs3)cn2nc1C,0,12,39*,-4,41
Cc1cccc(N2CCN(C(=O)c3cc4c(C)nc5ccccc5c4o3)CC2)c1C,0,5,-3,-2,.
CCn1c(=NC(=O)CN2C(=O)CCC2=O)sc2c(OC)ccc(OC)c21,1,9,24,-3,.
COc1ccc(-c2noc(CSc3nnc(CCc4ccccc4)n3-c3ccccc3)n2)cc1OC,0,43*,7,4,27
SMILES,HTR1E agonist,5HT1a antag,HTR1E antagonist,HTR1A agonist,mHtt clearance
CN1CCN(Cc2ccc(OCc3ccccc3)cc2)CC1,0,2,5,-1,?
Cc1cccn2c(=O)c3cc(C(=O)N4CCc5ccccc5C4)n(C)c3nc12,1,-11,-6,-2,.
Cc1ccc(NC(=O)Cn2nnc(C(=O)Nc3ccc(C)c(C)c3)c2N)cc1,1,13,36*,-2,83*
O=C(c1c(Cl)cccc1Cl)N1CCN(c2ccccn2)CC1,0,9,-5,0,.
N=c1n(CCN2CCOCC2)c2ccccc2n1CC(O)COc1ccccc1 (stereo unspecified),0,1,0,-1,-23
Cc1c(C(=O)NCc2cccnc2)oc2ccccc12,0,-10,33*,-1,37
N#Cc1nc(COc2ccc(F)cc2)oc1N1CCC(Cc2ccccc2)CC1,-1,56*,1,-4,-55
Cc1cccc(NC(=O)C2CCCN(S(=O)(=O)c3cccc4cccnc34)C2)c1 (stereo unspecified),0,3,7,2,.
COc1ccc(S(=O)(=O)Nc2cc(C)cc(C)n2)c2ccccc12,0,0,4,0,86*
